Assay results as given in PubChem BioAssay (Tox21).
Records with an inconclusive call do not appear. Active and inactive are the calls of the source. Unless noted, the call rests on the fitted dose curve; in most records, active means well fitted curve in the direction sought with a large enough effect in the repeat runs; inconclusive means weak or mixed curves; inactive means no such curve, though single readings can be large; an effect the other way counts as inactive or inconclusive.

How the values were obtained:
[1] = Human pregnane X receptor (PXR) small molecule agonists, qHTS cell viability counter screen (AID 1346977); further: nearly all actives have a fitted effect of over 50% in size; further: potency means the concentration at half of the fitted maximal effect
Summary of the method: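 PXR-Luc HepG2 cells in medium with 5% charcoal-stripped FBS were pre-incubated 5hr, then exposed to compounds for 24hr at 37C. Viability was read in the same wells by CellTiter-Fluor fluorescence, reagent added after 23hr with a 1hr incubation.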

[2] = Caspase-3/7 induction in HepG2 cells by small molecules, qHTS assay (AID 1346978); further: nearly all actives have a fitted effect of over 15% in size
Summary of the method: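 Wild-type HepG2 cells (2,000/well) were settled 5 h at 37 C, 5% CO2, then exposed to compounds in DMSO for 17 h. Caspase-3/7 activity was read by luminescence 30 min after adding Caspase-Glo 3/7 reagent at room temperature.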

[3] = Caspase-3/7 induction in CHO-K1 cells by small molecules, qHTS cell viability counter screen (AID 1346979); further: nearly all actives have a fitted effect of over 35% in size; further: potency means the concentration at half of the fitted maximal effect
Summary of the method: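 Wild-type CHO-K1 cells were seeded at 1,500 per well, rested 5hr at 37 C, then exposed to compounds in DMSO. After 16hr, CellTiter-Fluor reagent was added and fluorescence read 1hr later as the viability measure.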

[4] = Caspase-3/7 induction in CHO-K1 cells by small molecules, qHTS assay (AID 1346980); further: nearly all actives have a fitted effect of over 15% in size
Summary of the method: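 Wild-type cells were seeded at 1,500 per well and settled 5 hr at 37 C, 5% CO2, then exposed to DMSO-dissolved compounds for 17 hr. Caspase-Glo 3/7 reagent was added, and luminescence was read after 30min at room temperature.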

[5] = Caspase-3/7 induction in HepG2 cells by small molecules, qHTS cell viability counter screen (AID 1346981); further: nearly all actives have a fitted effect of over 30% in size; further: potency means the concentration at half of the fitted maximal effect
Summary of the method: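 Viability determined by CellTiter-Fluor fluorescence in HepG2 wells also used for the luminescent Caspase-Glo 3/7 read. Compounds were present for 16 hr at 37 C, 5% CO2 before reagent addition.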

[6] = biological target: Nuclear receptor subfamily 1 group I member 2 (Homo sapiens) (UniProt O75469); experiment: Human pregnane X receptor (PXR) small molecule agonists, qHTS assay (AID 1346982); further: nearly all actives have a fitted effect of over 35% in size; further: potency means the concentration at half of the fitted maximal effect
Summary of the method: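 Compound-induced hPXR transactivation of a CYP3A4 luciferase reporter was scored in HepG2 PXR-Luc cells over 24 hr at 37 C, 5% CO2, by luminescence.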

[7] = biological target: Acetylcholinesterase (Homo sapiens) (UniProt P22303); experiment: Acetylcholinesterase (AChE) small molecule antagonists: enzyme-based qHTS assay (AID 1347397; calls by dose curve; further: nearly all actives have a fitted effect of over 55% in size); settings: Potency: AChE enzyme activity inhibition; outcome: AChE enzyme activity inhibition
Summary of the method: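 Human recombinant acetylcholinesterase; substrate acetylthiocholine; thiocholine quantified with DTNB (colorimetric). Compound preincubation 30 min RT; reaction 10 min RT.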

[8] = biological target: Acetylcholinesterase (Homo sapiens) (UniProt P22303); experiment: Acetylcholinesterase (AChE) small molecule antagonists: fluorescence cell-based qHTS assay (AID 1347398; calls by dose curve; further: nearly all actives have a fitted effect of over 50% in size); settings: Potency: AChE activity; outcome: AChE activity
Summary of the method: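 Thiocholine generated from acetylthiocholine by SH-SY5Y cell AChE is detected with Thiolite Green (Ex/Em 490/520 nm) after 40 min at room temperature, following 30 min compound pretreatment at 37 C.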

[9] = biological target: Acetylcholinesterase (Homo sapiens) (UniProt P22303); experiment: Acetylcholinesterase (AChE) small molecule antagonists: enzyme-based qHTS assay with human liver microsomes (AID 1347399; calls by dose curve; further: nearly all actives have a fitted effect of over 60% in size); settings: Potency: qHTS inhibition; outcome: qHTS inhibition
Summary of the method: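 Recombinant human AChE (50 mU/mL in the enzyme mix) and human liver microsomes (0.25 mg/mL final) were preincubated with compound and NADPH (0.25 mg/mL final) for 30 min at 37 C. Acetylthiocholine/DTNB was then added; thiocholine was read colorimetrically after 10 min at room temperature.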

[10] = biological target: Cytochrome P450 2C9 (Homo sapiens) (UniProt P11712); experiment: Cytochrome P450 Family 2 Subfamily C Member 9 (CYP2C9) small molecule antagonists: luciferase reporter qHTS assay (AID 1671198); further: nearly all actives have a fitted effect of over 50% in size; further: potency means the concentration at half of the fitted maximal effect
Summary of the method: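 CYP2C9 activity was measured with a P450-Glo proluciferin substrate. Enzyme–substrate mix was held with compound for 10 min at room temperature, then NADPH regeneration solution was added for 1 h at 37C. Luciferin product was read as luminescence.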

[11] = biological target: Cytochrome P450 1A2 (Homo sapiens) (UniProt P05177); experiment: Cytochrome P450 Family 1 Subfamily A Member 2 (CYP1A2) small molecule antagonists: luciferase reporter qHTS assay (AID 1671199); further: series mostly up to about 120 µM; nearly all actives have a fitted effect of over 50% in size
Summary of the method: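 Enzymatic CYP1A2 assay, human, luminescent: 10 min compound–enzyme–substrate preincubation, 1 h NADPH-dependent turnover, 20 min detection step, room temperature throughout. Reduced light indicates lower CYP1A2 activity.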

[12] = biological target: Voltage-gated inwardly rectifying potassium channel KCNH2 (Homo sapiens) (UniProt Q12809); experiment: Human Ether-a-go-go-Related Gene (hERG) channel small molecule antagonists: fluorescence cell-based qHTS assay (AID 1671200); further: nearly all actives have a fitted effect of over 50% in size; further: potency means the concentration at half of the fitted maximal effect
Summary of the method: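 U2OS cells expressing the channel were plated at 1000 cells/well, incubated overnight at 37 C, then loaded with FluxOR II thallium-sensitive dye for 1 h at room temperature in the dark, with a further 10 min at room temperature before stimulation.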

[13] = biological target: Cytochrome P450 3A4 (Homo sapiens) (UniProt P08684); experiment: Cytochrome P450 Family 3 Subfamily A Member 4 (CYP3A4) small molecule antagonists: luciferase reporter qHTS assay (AID 1671201)
Summary of the method: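 P450-Glo CYP3A4 system with proluciferin substrate; compounds preincubated 10 min RT with enzyme-substrate mix, then NADPH regeneration added for 1 h RT. Detection reagent 20 min, luminescence read as relative luminescence units.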

[14] = biological target: Acetylcholinesterase (Homo sapiens) (UniProt P22303); experiment: Acetylcholinesterase (AChE) small molecule antagonists: colormetric cell-based qHTS assay (AID 1347395; calls by dose curve; further: nearly all actives have a fitted effect of over 30% in size)
Summary of the method: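 SH-SY5Y cells, plated overnight at 37 C, were exposed to compounds for 30 min at 37 C and 5% CO2. Acetylthiocholine plus DTNB was then added, and thiocholine from endogenous AChE was quantified colorimetrically after 90 min at 37 C.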

[15] = biological target: Cytochrome P450 2D6 (Homo sapiens) (UniProt P10635); experiment: Cytochrome P450 Family 2 Subfamily D Member 6 (CYP2D6) small molecule antagonists: luciferase reporter qHTS assay (AID 1671196); further: nearly all actives have a fitted effect of over 50% in size; further: potency means the concentration at half of the fitted maximal effect
Summary of the method: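 Each well received CYP2D6 with its proluciferin substrate and chemical, sat 10 min, then got NADPH regeneration solution for 1 h at room temperature. Luminescence in RLU served as the activity measure.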

[16] = biological target: Cytochrome P450 2C19 (Homo sapiens) (UniProt P33261); experiment: Cytochrome P450 Family 2 Subfamily C Member 19 (CYP2C19) small molecule antagonists: luciferase reporter qHTS assay (AID 1671197); further: nearly all actives have a fitted effect of over 65% in size; further: potency means the concentration at half of the fitted maximal effect
Summary of the method: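 Compounds were tested on CYP2C19 activity via proluciferin conversion to luciferin. The 37C, 1 h reaction followed NADPH addition; detection reagent stopped it.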

[17] = biological target: Nuclear receptor subfamily 1 group I member 2 (Rattus norvegicus) (UniProt Q9R1A7); experiment: Rat pregnane X receptor (rPXR) activation by small molecules, qHTS assay (AID 1346983); settings: rPXR luciferase reporter cells, One-Glo luminescence, 24 h; stronger effect = higher value; further: nearly all actives have a fitted effect of over 20% in size
Summary of the method: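 Cell-based rPXR luciferase reporter assay, 2,000 cells per well, rested 5hr at 37 C before compound addition in DMSO, then 24 hr at 37 C. One-Glo reagent was added and luminescence read after 30 min at room temperature.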

[18] = biological target: Nuclear receptor subfamily 1 group I member 2 (Homo sapiens) (UniProt O75469); experiment: CYP3A4 induction through human pregnane X receptor (PXR) by small molecules, qHTS assay (AID 1346984); further: nearly all actives have a fitted effect of over 40% in size
Summary of the method: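 Readings come from a luciferase reporter: DPX-2 cells, which are HepG2 cotransfected with PXR and a CYP3A4-promoter construct, were exposed to test compounds for 24 h at 37C before One-Glo detection.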

[19] = biological target: Nuclear receptor subfamily 1 group I member 2 (Homo sapiens) (UniProt O75469); experiment: Human pregnane X receptor (PXR) activation by small molecules, qHTS assay (AID 1346985); further: nearly all actives have a fitted effect of over 40% in size
Summary of the method: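 DPX-2 cells (HepG2 co-transfected with a PXR response element and a CYP3A4-promoter luciferase construct) were seeded at 2,000 per well, rested 5 hr at 37C, then exposed to DMSO-dissolved compounds for 24 hr. Activation was read as luciferase luminescence.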
On the % scale 0 is the no-effect control and ±100 the full control effect.

Sequence of Cytochrome P450 2C9 (Homo sapiens) (P11712 whole entry, looked up): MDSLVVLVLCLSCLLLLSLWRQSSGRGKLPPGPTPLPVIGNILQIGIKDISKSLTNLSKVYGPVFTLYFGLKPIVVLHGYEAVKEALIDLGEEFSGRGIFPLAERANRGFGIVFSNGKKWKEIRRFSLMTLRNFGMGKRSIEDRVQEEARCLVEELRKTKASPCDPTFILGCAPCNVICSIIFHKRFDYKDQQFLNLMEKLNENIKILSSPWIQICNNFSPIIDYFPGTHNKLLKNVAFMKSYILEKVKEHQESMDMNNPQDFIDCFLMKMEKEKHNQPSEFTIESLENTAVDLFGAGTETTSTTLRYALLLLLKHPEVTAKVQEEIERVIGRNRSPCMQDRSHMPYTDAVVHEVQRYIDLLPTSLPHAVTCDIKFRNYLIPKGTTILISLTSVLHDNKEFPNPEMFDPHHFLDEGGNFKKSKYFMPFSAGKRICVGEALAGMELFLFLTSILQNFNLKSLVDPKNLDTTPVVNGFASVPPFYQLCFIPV
Sequence of Voltage-gated inwardly rectifying potassium channel KCNH2 (Homo sapiens) (Q12809 whole entry, looked up): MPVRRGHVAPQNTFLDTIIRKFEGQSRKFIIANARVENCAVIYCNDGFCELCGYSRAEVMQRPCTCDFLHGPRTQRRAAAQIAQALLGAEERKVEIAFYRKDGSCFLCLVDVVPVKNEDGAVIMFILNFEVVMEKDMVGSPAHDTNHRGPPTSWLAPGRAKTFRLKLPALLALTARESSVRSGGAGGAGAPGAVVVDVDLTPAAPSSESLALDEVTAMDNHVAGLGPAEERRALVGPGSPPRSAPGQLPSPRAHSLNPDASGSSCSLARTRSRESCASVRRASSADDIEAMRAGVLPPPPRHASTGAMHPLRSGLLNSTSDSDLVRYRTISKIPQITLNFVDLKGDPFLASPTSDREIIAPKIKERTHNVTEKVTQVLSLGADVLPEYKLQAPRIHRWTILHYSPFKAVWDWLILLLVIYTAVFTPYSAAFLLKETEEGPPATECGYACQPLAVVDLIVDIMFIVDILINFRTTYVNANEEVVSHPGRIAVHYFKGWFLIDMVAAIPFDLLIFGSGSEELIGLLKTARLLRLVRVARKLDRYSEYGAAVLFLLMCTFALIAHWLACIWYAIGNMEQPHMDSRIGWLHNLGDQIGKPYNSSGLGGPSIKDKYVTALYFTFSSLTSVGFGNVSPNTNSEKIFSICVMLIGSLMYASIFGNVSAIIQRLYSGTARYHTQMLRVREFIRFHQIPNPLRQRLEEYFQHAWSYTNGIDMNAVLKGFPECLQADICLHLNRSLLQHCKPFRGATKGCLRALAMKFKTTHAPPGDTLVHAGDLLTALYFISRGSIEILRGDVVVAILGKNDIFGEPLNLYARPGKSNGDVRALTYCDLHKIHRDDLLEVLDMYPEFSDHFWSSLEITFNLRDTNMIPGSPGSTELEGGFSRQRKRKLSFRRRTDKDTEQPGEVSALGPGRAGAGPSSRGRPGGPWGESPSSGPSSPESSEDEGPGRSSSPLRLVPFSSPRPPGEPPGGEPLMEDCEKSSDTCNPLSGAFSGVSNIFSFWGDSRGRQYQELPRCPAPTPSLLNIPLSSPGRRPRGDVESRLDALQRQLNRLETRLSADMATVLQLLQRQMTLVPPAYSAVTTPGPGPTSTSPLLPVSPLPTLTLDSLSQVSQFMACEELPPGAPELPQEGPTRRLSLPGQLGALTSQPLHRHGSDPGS
Sequence of Cytochrome P450 3A4 (Homo sapiens) (P08684 whole entry, looked up): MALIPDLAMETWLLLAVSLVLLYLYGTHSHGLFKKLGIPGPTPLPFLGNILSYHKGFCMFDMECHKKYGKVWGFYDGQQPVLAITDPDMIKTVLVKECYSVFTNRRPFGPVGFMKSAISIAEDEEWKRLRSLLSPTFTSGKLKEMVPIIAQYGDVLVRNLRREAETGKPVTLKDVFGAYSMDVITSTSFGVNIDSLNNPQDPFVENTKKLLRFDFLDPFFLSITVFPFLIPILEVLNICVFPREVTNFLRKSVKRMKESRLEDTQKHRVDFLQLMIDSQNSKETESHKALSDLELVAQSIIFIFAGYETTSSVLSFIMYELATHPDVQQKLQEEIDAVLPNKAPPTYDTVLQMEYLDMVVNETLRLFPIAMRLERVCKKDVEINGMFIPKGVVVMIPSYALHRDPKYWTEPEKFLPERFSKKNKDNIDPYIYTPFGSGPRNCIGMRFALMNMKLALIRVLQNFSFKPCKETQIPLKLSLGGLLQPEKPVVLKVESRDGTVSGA
Sequence of Nuclear receptor subfamily 1 group I member 2 (Rattus norvegicus) (Q9R1A7 whole entry, looked up): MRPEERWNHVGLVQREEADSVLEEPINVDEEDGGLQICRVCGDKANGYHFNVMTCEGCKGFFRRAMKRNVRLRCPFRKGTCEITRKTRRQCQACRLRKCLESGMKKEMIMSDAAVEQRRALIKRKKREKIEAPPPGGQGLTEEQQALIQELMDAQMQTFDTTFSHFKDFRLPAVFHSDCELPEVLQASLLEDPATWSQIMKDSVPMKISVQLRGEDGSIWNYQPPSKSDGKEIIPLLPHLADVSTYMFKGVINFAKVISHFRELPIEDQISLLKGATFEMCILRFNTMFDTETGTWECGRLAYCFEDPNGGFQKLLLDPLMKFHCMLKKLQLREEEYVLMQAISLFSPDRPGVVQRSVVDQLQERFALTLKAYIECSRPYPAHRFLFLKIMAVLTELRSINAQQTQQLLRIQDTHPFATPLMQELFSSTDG
Sequence of Cytochrome P450 1A2 (Homo sapiens) (P05177 whole entry, looked up): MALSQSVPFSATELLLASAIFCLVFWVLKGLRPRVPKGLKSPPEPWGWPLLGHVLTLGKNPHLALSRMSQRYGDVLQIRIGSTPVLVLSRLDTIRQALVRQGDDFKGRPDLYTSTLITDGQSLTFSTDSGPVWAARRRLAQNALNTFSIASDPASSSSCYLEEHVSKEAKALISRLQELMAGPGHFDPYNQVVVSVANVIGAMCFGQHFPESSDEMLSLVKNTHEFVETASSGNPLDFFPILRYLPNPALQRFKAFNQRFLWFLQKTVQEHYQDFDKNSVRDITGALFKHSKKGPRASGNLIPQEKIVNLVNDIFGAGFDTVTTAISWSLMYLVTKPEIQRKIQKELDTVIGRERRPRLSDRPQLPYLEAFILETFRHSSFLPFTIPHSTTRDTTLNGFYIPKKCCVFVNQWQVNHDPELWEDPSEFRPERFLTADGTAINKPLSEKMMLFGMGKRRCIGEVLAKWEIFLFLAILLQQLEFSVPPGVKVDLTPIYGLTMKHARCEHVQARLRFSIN
Sequence of Acetylcholinesterase (Homo sapiens) (P22303 whole entry, looked up): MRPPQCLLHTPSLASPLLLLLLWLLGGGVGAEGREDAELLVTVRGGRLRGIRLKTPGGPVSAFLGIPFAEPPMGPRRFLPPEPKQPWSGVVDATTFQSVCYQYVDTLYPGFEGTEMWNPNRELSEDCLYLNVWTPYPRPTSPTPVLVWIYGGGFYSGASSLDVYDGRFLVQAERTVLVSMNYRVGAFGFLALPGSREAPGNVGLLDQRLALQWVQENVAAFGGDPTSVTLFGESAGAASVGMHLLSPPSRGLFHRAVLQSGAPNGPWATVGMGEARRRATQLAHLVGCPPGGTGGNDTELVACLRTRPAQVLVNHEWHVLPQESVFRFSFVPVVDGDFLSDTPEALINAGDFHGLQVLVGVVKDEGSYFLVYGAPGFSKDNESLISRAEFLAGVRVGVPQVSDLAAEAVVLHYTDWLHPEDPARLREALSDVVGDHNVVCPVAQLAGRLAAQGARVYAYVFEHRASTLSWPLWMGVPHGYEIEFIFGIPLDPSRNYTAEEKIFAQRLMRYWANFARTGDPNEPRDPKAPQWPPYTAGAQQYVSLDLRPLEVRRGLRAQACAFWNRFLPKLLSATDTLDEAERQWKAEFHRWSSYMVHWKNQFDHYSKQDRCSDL
Sequence of Nuclear receptor subfamily 1 group I member 2 (Homo sapiens) (O75469 whole entry, looked up): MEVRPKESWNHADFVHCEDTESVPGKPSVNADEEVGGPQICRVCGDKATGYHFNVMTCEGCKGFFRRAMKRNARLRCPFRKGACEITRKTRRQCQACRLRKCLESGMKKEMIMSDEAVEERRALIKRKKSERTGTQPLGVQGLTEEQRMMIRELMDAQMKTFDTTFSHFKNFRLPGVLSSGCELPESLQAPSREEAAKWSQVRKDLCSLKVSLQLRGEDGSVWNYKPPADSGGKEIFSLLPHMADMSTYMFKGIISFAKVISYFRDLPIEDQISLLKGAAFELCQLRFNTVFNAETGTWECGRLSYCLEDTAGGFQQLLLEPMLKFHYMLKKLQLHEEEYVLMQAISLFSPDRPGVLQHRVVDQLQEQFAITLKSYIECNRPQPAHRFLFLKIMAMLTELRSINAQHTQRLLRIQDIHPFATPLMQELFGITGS
Sequence of Cytochrome P450 2D6 (Homo sapiens) (P10635 whole entry, looked up): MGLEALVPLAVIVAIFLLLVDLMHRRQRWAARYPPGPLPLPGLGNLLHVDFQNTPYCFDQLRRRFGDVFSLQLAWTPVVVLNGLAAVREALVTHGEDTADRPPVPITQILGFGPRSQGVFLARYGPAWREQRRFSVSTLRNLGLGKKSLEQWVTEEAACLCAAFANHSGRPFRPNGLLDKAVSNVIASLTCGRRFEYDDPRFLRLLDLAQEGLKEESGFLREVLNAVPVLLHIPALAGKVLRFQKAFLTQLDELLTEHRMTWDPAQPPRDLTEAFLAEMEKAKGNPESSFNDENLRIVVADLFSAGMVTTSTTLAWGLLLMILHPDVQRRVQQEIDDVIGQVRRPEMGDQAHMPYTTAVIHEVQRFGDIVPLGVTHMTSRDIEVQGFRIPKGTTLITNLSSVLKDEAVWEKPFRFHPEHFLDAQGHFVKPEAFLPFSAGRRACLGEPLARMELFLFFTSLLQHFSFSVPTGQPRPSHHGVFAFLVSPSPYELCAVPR

CCCC[P+](CC)(CCCC)CCCC (tested in a mixture with another compound)
active: Potency [12] 24.7 µM
inactive: Potency [1] | Potency [2] | Potency [3] | Potency [4] | Potency [5] | Potency [6] | Potency [7] | Potency [8] | Potency [9] | Potency [10] | Potency [11] | Potency [13]

O=C(O)C(F)(F)C(F)(F)C(F)(F)C(F)(F)C(F)(F)C(F)(F)C(F)(F)C(F)(F)F
active: Potency [6] 21.7 µM | Potency [16] 71 µM | Potency [10] 1.78 µM
inactive: Potency [1] | Potency [2] | Potency [3] | Potency [4] | Potency [5] | Potency [14] | Potency [8] | Potency [9] | Potency [15] | Potency [12] | Potency [13]

C=CC(=O)OCC
inactive: Potency [1] | Potency [2] | Potency [3] | Potency [4] | Potency [5] | Potency [6] | Potency [14] | Potency [7] | Potency [8] | Potency [9] | Potency [16] | Potency [10] | Potency [12] | Potency [13]

O=C1NC(=O)C(=O)C(=O)N1
inactive: Potency [1] | Potency [2] | Potency [3] | Potency [4] | Potency [5] | Potency [6] | Potency [14] | Potency [8] | Potency [9] | Potency [15] | Potency [10] | Potency [12] | Potency [13]

C#C[C@]1(O)CC[C@H]2[C@@H]3CCC4=CC(=O)CCC4=C3C=C[C@@]21CC
active: Potency [3] 26.6 µM | Potency [15] 5.49 µM | Potency [16] 2.45 µM | Potency [10] 0.776 µM
inactive: Potency [1] | Potency [2] | Potency [4] | Potency [5] | max activation [17] -15.2% | Potency [14] | Potency [7] | Potency [9] | Potency [11] | Potency [12]

Clc1ccc2ccccc2c1
inactive: Potency [1] | Potency [2] | Potency [3] | Potency [4] | Potency [5] | Potency [6] | Potency [14] | Potency [7] | Potency [8] | Potency [9] | Potency [16] | Potency [10] | Potency [12] | Potency [13]

CC[N+]1(CCOC(=O)C(O)(c2ccccc2)c2ccccc2)CCCCC1
inactive: Potency [1] | Potency [2] | Potency [3] | Potency [4] | Potency [5] | max activation [17] 0.456% | outcome [18] | Potency [19] | Potency [14] | Potency [7] | Potency [8] | Potency [9] | Potency [16] | Potency [10] | Potency [11] | Potency [12] | Potency [13]
active: Potency [15] 0.977 µM

O=C(N/N=C/c1ccc([N+](=O)[O-])o1)c1cc([N+](=O)[O-])cc([N+](=O)[O-])c1O
inactive: Potency [2] | Potency [4] | max activation [17] 3.24% | outcome [18] | Potency [19] | Potency [14] | Potency [7] | Potency [8] | Potency [9] | Potency [15] | Potency [16] | Potency [11] | Potency [12] | Potency [13]
active: Potency [1] 21.1 µM | Potency [3] 23.7 µM | Potency [5] 13.3 µM | Potency [10] 30.9 µM
